Screening data as filed in PubChem.
Only some compounds are listed: those with a hit (about 27% of all), similar ones and a draw of the others.
EphB4 ephrin blk = EphB4-ephrin-B2 interaction antagonists, primary screen, biochemical, TNYL-RAW peptide probe, fluorescence polarization; Ephrin type-B receptor 4 (Homo sapiens), P54760; EphB4 LBD / TNYL-RAW-Alexa532 peptide; inhibition, % at 7 µM; hit rate 0.15% among 97,000; AID 720, 2007;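 active means inhibition above the screen-wide mean inhibition plus 3 SD, cut at about 15% in these data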
CYP2C9 inh = blockers of cytochrome P450 2C9 activity – biochemical, luminescence, ADME assay, primary screen; hit rate 20% among 96,000; AID 777, 2007; inhibition, % at 5 µM; CYP2C9 Supersomes, luciferin-H conversion;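 active means blocking of liver enzyme CYP2C9 beyond about 50% at 5 µM, limit read from the data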
CYP2C9 activ = human CYP2C9 activators, primary screen, biochemical, luminescence; Cytochrome P450 2C9 (Homo sapiens), P11712; recombinant CYP2C9, luciferin-H conversion; active compounds read high; factor 1 = untreated enzyme, 0 = blocked; activation factor at 5 µM; hit rate 1.4% among 96,000;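 active means activation factor of 2 or more for CYP2C9 at a 5 µM dose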
CYP2C19 act = human CYP2C19 activators, primary screen, biochemical, luminescence | AID 1025, 2008 | recombinant CYP2C19, luciferin-H EGE luminescence; active compounds read high; 0 = fully inhibited enzyme, 1 = untreated enzyme | 96,000 tested, under 10 active | activation factor at 5 µM;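 active means activation factor of at least 2 at 5 µM in the primary screen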
Target sequence (P33261 whole entry, looked up): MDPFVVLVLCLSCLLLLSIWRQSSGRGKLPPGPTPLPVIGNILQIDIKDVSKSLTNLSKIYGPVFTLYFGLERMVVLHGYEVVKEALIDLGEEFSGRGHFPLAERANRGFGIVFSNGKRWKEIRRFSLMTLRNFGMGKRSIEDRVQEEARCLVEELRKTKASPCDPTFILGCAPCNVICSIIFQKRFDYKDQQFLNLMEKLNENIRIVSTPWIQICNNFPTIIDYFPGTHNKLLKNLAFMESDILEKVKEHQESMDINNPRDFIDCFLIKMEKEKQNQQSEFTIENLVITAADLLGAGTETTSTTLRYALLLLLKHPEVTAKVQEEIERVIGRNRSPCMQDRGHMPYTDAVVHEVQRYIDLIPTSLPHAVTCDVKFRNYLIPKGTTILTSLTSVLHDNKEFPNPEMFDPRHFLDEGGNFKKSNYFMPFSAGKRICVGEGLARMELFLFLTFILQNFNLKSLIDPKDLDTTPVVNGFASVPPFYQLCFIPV
CYP2C19 inhib = blockers of cytochrome P450 2C19 activity – biochemical, luminescence, ADME assay, primary screen. hit rate 21% among 96,000. inhibition, % at 5 µM. CYP2C19 Supersomes, luciferin-H EGE luminescence, 30 min. P33261;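 active means CYP2C19 inhibition above a set limit at 5 µM in the primary screen, cut at about 50% in these data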
Large screens that a line does not name were inactive.

c1ccc(Cc2nnc3sc(-c4ccccn4)nn23)cc1	CYP2C9 inh 63, CYP2C19 inhib 92
C=CCc1cccc2cc(C(=O)NCc3cccnc3)c(=O)oc12	CYP2C19 inhib 70 (no result: EphB4 ephrin blk)
O=C(CC12CC3CC(CC(C3)C1)C2)NCC(=O)N1CCc2ccccc2C1	none
O=C(CSc1nnc(CNc2ccccc2)o1)N1CCCc2ccccc21	none
Cc1ccc(-n2c(C)nnc2SCC(=O)Nc2ccccc2)cc1	none (no result: CYP2C9 inh, CYP2C9 activ, CYP2C19 act, CYP2C19 inhib)
Cc1cc(N2C(=O)CC(C(C)c3ccccc3)C2=O)no1 (configuration not stated)	none (no result: CYP2C9 inh, CYP2C9 activ, CYP2C19 act, CYP2C19 inhib)
O=C(CSc1ccc(-c2nc3ccccc3[nH]2)cn1)N1CCN(C(=O)c2ccco2)CC1	none
Fc1ccc2c(c1)C(c1ccc(N3CCOCC3)cc1)=NNC(c1cccs1)=N2	CYP2C9 inh 84, CYP2C19 inhib 90
c1ccc(Cn2c(-c3cncs3)nc3ccccc32)cc1	CYP2C9 inh 94.2, CYP2C19 inhib 72.7
Cc1ccc(NC(=O)C(NS(=O)(=O)c2cccc3nsnc23)C(C)C)nc1 (configuration not stated)	none
Cc1cc(C(=O)OCn2nnc3ccccc3c2=O)c(C)n1-c1ccccc1	CYP2C9 inh 84, CYP2C19 inhib 78
Cc1cc(C)c(S(=O)(=O)NCc2cn3c(C)csc3n2)c(C)c1	CYP2C19 inhib 51
CCN(CC)S(=O)(=O)c1cc(C(=O)O)ccc1Cl	none
COc1ccc(C2CC(c3c(Cl)cccc3Cl)n3nc(N)nc3N2)cc1 (configuration not stated)	CYP2C19 inhib 62
CCC(=O)N1CCc2cc(S(=O)(=O)CCC(=O)NCCC3=CCCCC3)ccc21	CYP2C9 inh 53
Cc1ccc(N(CC(=O)NC2CCCCC2)C(=O)c2ccc(C)s2)cc1	CYP2C9 inh 60
COC(=O)c1ccccc1NC(=O)c1cccc(COc2ccccc2Cl)c1	none
CC1=C(C#N)C(NC(=O)C2CC2)(C(F)(F)F)C(=O)N1 (configuration not stated)	none
Cc1ccc(C(C(=O)NC2CCCCC2)N(CCC(C)C)C(=O)CNC(=O)c2ccco2)o1 (configuration not stated)	CYP2C19 inhib 53
O=C(c1cccs1)N1CCN(C(=O)C2CCCO2)CC1 (configuration not stated)	none (no result: CYP2C9 inh, CYP2C9 activ, CYP2C19 act, CYP2C19 inhib)
Cc1ccccc1-n1nnnc1SC1CCOC1=O (configuration not stated)	CYP2C9 activ 2.2, CYP2C19 inhib 58.6 (no result: EphB4 ephrin blk)
O=C(NN1C(=O)C2C(C1=O)C1C=CC2C12CC2)c1ccncc1 (configuration not stated)	CYP2C19 inhib 52.1
NC(=O)c1ccc(OCC(F)(F)C(F)(F)C(F)(F)C(F)(F)C(F)(F)C(F)F)cc1	CYP2C19 inhib 55
Cc1ccc(NC(=O)CCCCCC2NC(=O)NC2C)cc1 (configuration not stated)	CYP2C19 inhib 61
CCOCCCn1c(SCC(=O)NC(C)(C)C)nc2ccccc2c1=O	none
O=S(=O)(NCCc1csc(-c2ccc(C(F)(F)F)cc2)n1)c1ccc2c(c1)OCCO2	none
N/C(=N\OS(=O)(=O)c1ccc2ccccc2c1)c1ccncc1	CYP2C9 inh 68
O=C(CSc1nnc(-c2cccs2)n1-c1ccccc1)N1CCCc2ccccc21	CYP2C9 inh 85.3
COc1ccc(-c2nc(C#N)c(N3CCCCCC3)o2)cc1OC	CYP2C9 inh 52
COc1ccccc1CC(=O)Nc1ccc(OC)c(OC)c1	none
CCCCCCCNC1=CC(=O)CC(c2ccco2)C1 (configuration not stated)	none (no result: CYP2C9 inh, CYP2C9 activ, CYP2C19 act, CYP2C19 inhib)
Cn1cccc1Cc1nnc(SCC(=O)Nc2ccc(F)cc2)n1CCc1ccccc1	none (no result: EphB4 ephrin blk)
COc1ccc(C(=O)NC(=S)NCCO)cc1Br	none
CCOC(=O)c1cnn2c(C(F)(F)F)cc(-c3ccccc3)nc12	CYP2C9 inh 54 (no result: EphB4 ephrin blk)
CC(C)(C)C(=O)Nc1ccc(Oc2ccc3c(c2)C(=O)N(c2ccc(O)cc2)C3=O)cc1	none
COc1ccc(OC)c2c(C)cc(N3CCN(C(=O)c4ccc(Cl)cc4)CC3)nc12	CYP2C9 inh 55.6
NS(=O)(=O)c1ccc(CCNC(=O)Nc2ccc(Cl)c(Cl)c2)cc1	none
O=C(Sc1nnc(-c2ccccc2)o1)N1c2ccccc2Sc2ccccc21	none (no result: CYP2C9 inh, CYP2C9 activ, CYP2C19 act, CYP2C19 inhib)
COc1ccc2nc(NC(=O)C3CCN(S(=O)(=O)c4cccs4)CC3)sc2c1	CYP2C9 inh 67.0, CYP2C19 inhib 84.1
COc1cc2c(cc1OC)CN(C(=O)CSc1nc3[nH]ncc3c(=O)n1-c1ccccc1)CC2	none
C=CCN1C(=NC(=O)CCC)SC2CS(=O)(=O)CC21 (configuration not stated)	none
CC(C)c1nc2ccccc2c2nnc(SCC(=O)NCc3ccco3)n12	CYP2C9 inh 76, CYP2C19 inhib 98
CCOC(=O)c1ccc(CC(=O)c2ccc(O)cc2O)o1	none
CN(CC(=O)Nc1cccnc1)S(=O)(=O)c1ccccc1	none
Cc1csc(NC(=O)CSc2nnc(Cc3cccn3C)n2-c2ccc(F)cc2)n1	none
COc1cccc(OCCn2ccnc2)c1	none (no result: CYP2C9 inh, CYP2C9 activ, CYP2C19 act, CYP2C19 inhib)
O=C(CC1CC2CCC1C2)NCc1cccs1 (configuration not stated)	CYP2C19 inhib 66.4
COC(=O)c1c(C(=O)OC)c2ccncn2c1Cl	CYP2C9 inh 80.0, CYP2C19 inhib 80.7
CC12CCC(C(=O)Nc3nccs3)(OC1=O)C2(C)C (configuration not stated)	none
O=C(Nc1ccccc1)c1ccccc1O	none
CCCn1c(SCc2cc(=O)oc3ccc4ccccc4c23)n[nH]c1=O	CYP2C9 inh 84, CYP2C19 inhib 78 (no result: EphB4 ephrin blk)
C=CCOC(=O)C1=C(C)NC(SCC(=O)OCC)=C(C#N)C1c1ccc(O)c(OC)c1 (configuration not stated)	CYP2C9 inh 100.2, CYP2C19 inhib 99.1
Cc1ccccc1NS(=O)(=O)c1cc(S(C)(=O)=O)ccc1Cl	none
CSc1cccc(NC(=O)C(C)NS(=O)(=O)c2ccc(F)cc2)c1 (configuration not stated)	CYP2C19 inhib 62
Cc1ccc(S(=O)(=O)Nc2cc(C(=O)N3CCOCC3)ccc2N2CCCCC2)cc1	CYP2C9 inh 57.2
COc1cccc(-c2nc(CS(=O)CC(=O)NCc3ccc4c(c3)OCO4)c(C)o2)c1 (configuration not stated)	CYP2C9 inh 76, CYP2C19 inhib 77
CCOC(=O)C1=C(C)OC(N)=C(C#N)C1c1ccc(O)c(OC)c1 (configuration not stated)	none
O=[N+]([O-])c1ccc(Sc2nccn2Cc2ccccc2)c([N+](=O)[O-])c1	CYP2C19 inhib 51
Oc1ccc(C2N=C(c3ccccc3)NC(c3ccccc3)=N2)cc1	none
O=C(OCCN1CCN(c2ncc(C(F)(F)F)cc2Cl)CC1)c1ccc(F)cc1	CYP2C9 inh 69
COc1ccccc1N1CCN(C(=O)c2cc3n(n2)C(C(F)(F)F)CC(c2ccco2)N3)CC1 (configuration not stated)	CYP2C9 inh 58.7 (no result: EphB4 ephrin blk)
CCOC(=O)c1c(NC(=O)CSc2nnc(-c3ccccc3)n2CC)sc(C(C)=O)c1C	CYP2C9 inh 97.3, CYP2C19 inhib 89.7
Cc1ccc(NC(=O)N(Cc2cc3cc(C)cc(C)c3[nH]c2=O)CC2COCCO2)cc1 (configuration not stated)	none
